Screens as filed in PubChem.
PTK2B oligo ant = Pyk2 (human) oligomerization antagonism; z-score (the deposit names both 25 µM and 10 µM); 99,000 compounds, 0.83% hits; Q14289; Q293 cells, Pyk2 FERM NanoBiT luminescence; hits give low values;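 active = Z-score of -3 or lower, scaled per plate to the spread of control and sample wells; inactive = z-score above -3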;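 note: negative z-score means lost luminescence so less FERM oligomerization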
Cav3 T inh = human Cav3.2 channel inhibition, primary screen | O95180 | AID 449739 | 100,000 compounds, 4% hits | B-score at 10 µM | Cav3.2-expressing cells, Fluo-4 calcium fluorescence FDSS; hits give low values;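 active = single-dose well whose peak fluorescence ratio is a statistical outlier from its plate by either plate-standardised score or position-corrected B-score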
PostGolgi ctrl = growth of the yeast control strain, post-Golgi counter-screen; efflux-deficient yeast background strain, growth absorbance A615, 16 h; inhibition, % at 10 µM; 98,000 compounds, 5% hits
PostGolgi yeast = growth inhibition of a yeast mutant, post-Golgi transport screen; post-Golgi transport phenotypic cell assay; inhibition, % at 10 µM; 98,000 compounds, 0.9% hits; AID 739;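 note: yeast cells grown in 1536-well plates; yeast grown about 18 h at 30C before absorbance read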
Each line names hits and unclear results; the compound was inactive in the other large screens. An excerpt weighted towards active compounds, which were near 8% of everything screened. Cut-off read from the data, not from the text of the source, unless noted: active = inhibition above about 30%; inactive = the rest.

O=C(NCc1ccc(F)cc1)c1cnn2ccccc12	none (no result: PTK2B oligo ant)
O=C(CSc1nc2ccccc2c(=O)n1-c1ccc(Cl)cc1)c1ccco1	none
CCn1c2ccccc2c2cc(NC(=O)C(C)Oc3ccc(OC)cc3)ccc21 (stereo not given)	none
O=C1CC(c2cccs2)CC2=C1C(c1ccccc1)n1ncnc1N2 (stereo not given)	none
CCOC(=O)c1nn(-c2cccc(OC)c2)c(-c2ccccc2)c1C(=O)c1ccccc1	PTK2B oligo ant -4.2
CC(=O)OC(C(=O)NCc1ccc(F)cc1)c1ccccn1 (stereo not given)	none
O=C(N/N=C/c1ccco1)c1cc(-c2ccccc2)n[nH]1	none (no result: PostGolgi ctrl, PostGolgi yeast)
C=C1CCN([C@@H](CC(C)C)C(=O)NCc2ccco2)S(=O)(=O)c2ccccc21	none (no result: PTK2B oligo ant, PostGolgi ctrl, PostGolgi yeast)
CCCS(=O)(=O)N1CCCC(c2nc(-c3cccc(OC)c3)no2)C1 (stereo not given)	Cav3 T inh -4
CC[C@@]1(O)C(=O)OCc2c1cc1n(c2=O)Cc2cc3c(CN(C)C)c(O)ccc3nc2-1	Cav3 T inh -6.28 (no result: PTK2B oligo ant, PostGolgi ctrl, PostGolgi yeast)
O=[N+]([O-])c1ccc2nc(/C=C/c3ccc(Cl)cc3)[nH]c2c1	PostGolgi ctrl 75, PostGolgi yeast 47
O=C(CN(Cc1ccco1)C(=O)CNS(=O)(=O)c1ccc(Cl)cc1)NC1CCCCC1	Cav3 T inh -4.8
Cc1cc(C)c(CSc2ncc(-c3ccc([N+](=O)[O-])cc3)[nH]2)c(C)c1	PostGolgi ctrl 48.5
Cc1cc(N2CCCCC2)nc2ccc(NC(=O)c3ccc(Br)o3)cc12	Cav3 T inh -4.92
CNc1cnn(-c2ccccc2)c(=O)c1Cl	none
CCOC(=O)CSc1nc2ccccc2c(=O)n1CC1COc2ccccc2O1 (stereo not given)	none
O=C(NCc1ccco1)c1ccc2c(c1)C(=O)N(Cc1ccccc1)C2=O	Cav3 T inh -4.74, PostGolgi ctrl 44.2
Cc1ccc(NC(=O)C(Cc2ccccc2)NC(=O)c2ccco2)cc1 (stereo not given)	none
CCn1cc(S(=O)(=O)CC(=O)NC2CCCCC2)c2ccccc21	PostGolgi ctrl 42
COc1ccc(Cc2nnc(SCC(=O)Nc3nc(C)cs3)o2)cc1	none
COc1ccccc1OCCn1cc(C(=O)c2ccco2)c2ccccc21	PostGolgi yeast 35
O=c1[nH]c2cccnc2n1Cc1ccccc1	none
O=S(=O)(NCC(c1cccnc1)N1CCN(Cc2ccccc2)CC1)c1ccccc1 (stereo not given)	none (no result: PTK2B oligo ant)
O=C(Nc1ccccc1)N1CCCC(c2nc(-c3ccc(F)cc3)no2)C1 (stereo not given)	Cav3 T inh -5.4
NC(=O)CSc1ncc(-c2ccccc2)[nH]1	none
CN(C)S(=O)(=O)Oc1ccsc1C(=O)Nc1cccc(Cl)c1Cl	PostGolgi ctrl 31.8
c1ccc(-c2nc3nonc3nc2-c2ccccc2)cc1	PostGolgi ctrl 31 (no result: Cav3 T inh)
CCOC(=O)c1nn(-c2ccccc2F)c(-c2ccccc2)c1C(=O)c1ccccc1	PTK2B oligo ant -4, Cav3 T inh -4.4, PostGolgi ctrl 32
O=C(CC1C(=O)N(c2ccc(Cl)cc2)C(=S)N1CCc1ccncc1)Nc1ccc(F)cc1 (stereo not given)	none
O=C(Oc1ccc(F)cc1C(=O)/C=C/c1cccs1)c1cccc([N+](=O)[O-])c1	none
Clc1ccc(SCc2cc(Cl)nc(-c3ccccc3)n2)cc1	none (no result: PostGolgi ctrl, PostGolgi yeast)
CCN(CC)CCP(=O)(c1ccccc1)c1ccccc1	Cav3 T inh -4
Cc1cc2nn(-c3cccc4ccccc34)nc2cc1NC(=O)c1cccs1	Cav3 T inh -4.26
COc1cc(C)c(C(=O)Oc2cc(C)c(C(=O)O)c(O)c2)c(O)c1	Cav3 T inh -4.8 (no result: PTK2B oligo ant, PostGolgi ctrl, PostGolgi yeast)
Cc1ccc(-c2csc(N/N=C/c3ccco3)n2)cc1	PostGolgi ctrl 33.8
CCCCN(CC)CCCNC(=O)c1cc2cc3ccc(OC)cc3nc2o1	PostGolgi ctrl 46
Cc1c(C(=O)Nc2ccc(Cl)cc2)c2ccccn2c1C(=O)c1ccc([N+](=O)[O-])cc1	Cav3 T inh -7.1
O=C(N[C@H](CO)Cc1ccccc1)c1ccco1	none (no result: PTK2B oligo ant, PostGolgi ctrl, PostGolgi yeast)
Nc1n[nH]c2c1C1(CCCCC1)Cc1ccccc1-2	PostGolgi ctrl 42
CCc1ccc(NC(=O)N(C2CCCCC2)C(C)c2cccnc2)cc1 (stereo not given)	PostGolgi ctrl 95.2, PostGolgi yeast 106.5
CSc1nc2ccccc2cc1/C=C(\C#N)c1cccc(C)c1	none
Cn1c(=O)c2c(nc(Oc3ccc4c(c3)OCO4)n2Cc2ccc(Cl)cc2)n(C)c1=O	none
COc1ccc(CNc2nc3ccccc3n2Cc2ccccc2)cc1OC	Cav3 T inh -5.4
C=CCn1c(N)cc(=O)nc1SCC(=O)Nc1ccc2ccccc2c1	none (no result: PostGolgi ctrl, PostGolgi yeast)
Cc1ccccc1NC(=O)N1CCCC(c2nc(-c3ccc(F)cc3)no2)C1 (stereo not given)	none
CN(C)S(=O)(=O)Oc1ccsc1C(=O)Nc1ccc(Cl)cc1	Cav3 T inh -4.43
Cc1csc(SCC(=O)NC23CC4CC(CC(C4)C2)C3)n1	none
COc1ccc(OC)c(NS(=O)(=O)c2ccc(NC(=O)C3COc4ccccc4O3)cc2)c1 (stereo not given)	none (no result: Cav3 T inh)
Cn1c(Oc2ccc3c(c2)OCO3)nc2c1c(=O)n(Cc1ccccc1)c(=O)n2C	PostGolgi ctrl 31
Cn1cccc1Cc1nnc(SCC(=O)NCc2ccccc2)n1-c1ccc(F)cc1	none (no result: PTK2B oligo ant)
O=C(Nc1ccccc1)N(CCc1ccncc1)C1CCCCC1	none (no result: PTK2B oligo ant, PostGolgi ctrl, PostGolgi yeast)
COc1ccc(Cn2nnnc2C(c2cccs2)N2CCN(c3ccccc3)CC2)cc1 (stereo not given)	none
Cc1csc(NC(=O)CSc2nsc(SCC(=O)Nc3nc(C)cs3)c2C#N)n1	PTK2B oligo ant -4.41
CCCSC1=C(C#N)C(c2cccs2)C(C(=O)Nc2ccccc2)=C(C)N1 (stereo not given)	Cav3 T inh -2.69 (no result: PostGolgi ctrl, PostGolgi yeast)
CC(C)(C)NC(=O)CSc1nsc(SCC(=O)NC(C)(C)C)c1C#N	none
O=C(Nc1cc2c(cc1Br)OCCO2)c1cccs1	none
CCCN1C2CCCC1CC(NC(=O)c1cc(OC)c(OC)c(OC)c1)C2 (stereo not given)	none
COCCCNC(=O)c1cccc(C(=O)NCCCOC)c1	PostGolgi ctrl 41.4
CCC(=O)NC(c1cccc([N+](=O)[O-])c1)c1c(OC(C)=O)ccc2ccccc12 (stereo not given)	PTK2B oligo ant -3.32 (no result: PostGolgi ctrl, PostGolgi yeast)
Cc1ccc(C(C)NC(=O)c2ccco2)cc1C (stereo not given)	none
Cc1ccccc1Cn1c(=N)n(CC(=O)c2ccco2)c2ccccc21	Cav3 T inh -4.24
O=C(/C=C/c1cc([N+](=O)[O-])ccc1OC(F)F)NCc1ccc(F)cc1	Cav3 T inh -6.12
COCC(C)OC(=O)c1c(N)n(CC(C)C)c2nc3ccccc3nc12 (stereo not given)	none
COC(=O)c1ccccc1NC(=O)CN1CCC(n2nnc3cc(C(F)(F)F)ccc32)CC1	none (no result: Cav3 T inh)
Cc1nc2ccc(NS(=O)(=O)c3ccc4c(c3)OCCO4)cc2s1	none
CCCCn1ccnc1C(=O)c1cccc(S(=O)(=O)N2CC(C)CC(C)C2)c1 (stereo not given)	none
CCCc1nc(SCC(=O)N2CCc3ccccc32)c2c(C)c(C)sc2n1	none (no result: PTK2B oligo ant, Cav3 T inh)
COc1ccc(/C=C(/C(=O)c2ccc(Cl)cc2Cl)n2cncn2)cc1	PostGolgi ctrl 33, PostGolgi yeast 85
